From ChEMBL document CHEMBL3988442, “University of Dundee, Small-Polar-MMV Screening Library” (2021)
Screen size: about 69,000 compounds; about 1,000 (1.4%) showed an effect of 50% or more. The sample holds strong results, similar compounds and a random draw of the others, so the mix is not that of the screen.

Tested on: Leishmania donovani
Test: Leishmania intramacrophage assay
Assay type: functional, organism-based
Parameters: scale not given: in the data most compounds retested in dose-response had high values

CN(C(=O)Cn1nc(-c2cccs2)ccc1=O)C1CCS(=O)(=O)C1 (stereo not drawn)
Percent Effect (30 µM, 30.03 µM): -0.2404%

CCn1nc(C)c2nnn(CC(=O)Nc3ccc(C)c(C)c3)c(=O)c21
Percent Effect (30.3 µM, […]): -87.23%

COCCN1CCOCC12CCN(c1ccc(C#N)cc1)CC2.O=C(O)C(F)(F)F
Percent Effect (30.3 µM, […]): 3.251%

CO[C@H]1COC[C@@H]1NC(=O)C1(Oc2ccc(Cl)cc2)CCNCC1
Percent Effect (30.3 µM, […]): 9.396%

O=C(N[C@@H]1C[C@H]2CC[C@@H]1C2)C1(Oc2ccc(Cl)cc2)CCNCC1
Percent Effect (30.3 µM, […]): 99.44%

O=C(N[C@@H]1CCCNC1)C1(Oc2ccc(Cl)cc2)CCNCC1
Percent Effect (30.3 µM, […]): 12.74%

CCOc1ccc(OCc2nc3c(c(=O)[nH]2)CCNC3)cc1
Percent Effect (30.3 µM, […]): 15.57%

COc1ccc(Br)c(C(=O)NCCNc2ccc(C(F)(F)F)cn2)c1
Percent Effect (30 µM, 30.03 µM): 56.64%

O=C(NCCCNc1ccc(C(F)(F)F)cn1)c1ccc(F)cc1Br
Percent Effect (30 µM): 45.44%

COc1ccc(C(=O)NCCCNc2ccc(C(F)(F)F)cn2)cc1
Percent Effect (30 µM): 37.73%

CCOC(=O)N1CCc2ccccc2C12CCNCC2.Cl
Percent Effect (30.3 µM, […]): 0.5062%

COCc1ccc(CNc2cncc(-n3cccn3)n2)cc1
Percent Effect (30 µM): 27.73%

COC(=O)Nc1ccc(CNc2cncc(-n3cccn3)n2)cc1
Percent Effect (30 µM): 52.92%

CNC(=O)COc1ccc(CNc2cncc(-n3cccn3)n2)cc1
Percent Effect (30 µM): 19.22%

CN1CC[C@H]2CN(C(=O)c3ccc4sc5c(c4c3)CCNC5=O)C[C@H]21
Percent Effect (30.3 µM, […]): 4.332%

CC(=O)N1CCC2(CC1)CCN(C(=O)c1ccc(F)c(C(F)(F)F)c1)C2
Percent Effect (30.3 µM, […]): -8.189%

COc1ccc2c(c1)CN(c1cc(N3CCCC3CO)ncn1)CC2 (stereo not drawn)
Percent Effect (30.3 µM, […]): 11.17%

COc1ccnc(N2CCc3ccc(OC(F)F)cc3C2)n1
Percent Effect (30.3 µM, […]): -15.45%

COc1ccc(C2CN(c3nc(C)cc(C)n3)CCN2C(C)=O)cc1 (stereo not drawn)
Percent Effect (30.3 µM, […]): 30.74%

Cc1cc(C)nc(N2CCc3ccc(OC(F)F)cc3C2)n1
Percent Effect (30.3 µM, […]): 84.87%

COc1ccc2c(c1)CN(c1nc(C)cc(C)n1)CC2
Percent Effect (30.3 µM, […]): 98.91%

COc1cccc(O[C@H]2CCN(c3nc(C)cc(C)n3)CC[C@@H]2O)c1
Percent Effect (30.3 µM, […]): -35.99%

O=C(CNC(=O)C1(c2ccc(F)cc2F)CCC1)Nc1cccnc1
Percent Effect (30.3 µM, […]): -11.9%

COc1cccc2c1OCC(CNC(=O)CN(C)C1CCCC1)C2 (stereo not drawn)
Percent Effect (30.3 µM, […]): -18.43%

CC(C)CN1C(=O)CC[C@H]2CN(C(=O)Cn3ccccc3=O)CC[C@H]21
Percent Effect (30.3 µM, […]): 3.813%

CC(C)N1CCCC(C(=O)N2CCN(c3nsc4ccccc34)CC2)C1 (stereo not drawn)
Percent Effect (30.3 µM, […]): 77.99%

NC(=O)N1CCCC(C(=O)N2CCN(c3nsc4ccccc34)CC2)C1 (stereo not drawn)
Percent Effect (30.3 µM, […]): 34.33%

CCN1CC(C(=O)N2CCN(c3nsc4ccccc34)CC2)CCC1=O (stereo not drawn)
Percent Effect (30.3 µM, […]): 22.5%

COc1c(C2CCCN2C(=O)CCNc2ncccn2)c(C)nn1C (stereo not drawn)
Percent Effect (30 µM): 5.312%

COc1ccc(CN(C(=O)C2CCCS2)c2ccncc2)cc1 (stereo not drawn)
Percent Effect (30.3 µM, […]): -1.322%

COc1cc(Oc2ccc(C#N)cn2)ccc1CN1CCCC1
Percent Effect (30.3 µM, […]): 2.326%

COc1cc(Oc2ccc(C(F)(F)F)cn2)ccc1CN1CCCC1
Percent Effect (30.3 µM, […]): 61.15%

COc1ccc(Oc2ccc(C(F)(F)F)cn2)cc1CN1CCCC1
Percent Effect (30.3 µM, […]): 2.243%

COCCOCC(=O)Nc1ccnn1-c1ccc(Cl)cc1
Percent Effect (30.3 µM, […]): 23.94%

CCOCCC(=O)Nc1ccnn1-c1ccc(Cl)cc1
Percent Effect (30.3 µM, […]): 0.3355%

COCC(=O)Nc1ccnn1-c1ccc(Cl)cc1
Percent Effect (30.3 µM, […]): 82.71%

Cc1n[nH]c(C)c1CCN(C)c1ccc(-c2nc(C3CC3)no2)cn1
Percent Effect (30.3 µM, […]): 22.75%

Cc1nc(CCNC(=O)C(N)c2c(C)n[nH]c2C)sc1C (stereo not drawn)
Percent Effect (30.3 µM, […]): 7.254%

Cc1nc(CNC(=O)NC2CCN(c3cccc(Cl)c3)C2)no1 (stereo not drawn)
Percent Effect (30.3 µM, […]): 40.16%

CC(C)c1n[nH]c(C2CN(Cc3ccno3)CCO2)n1 (stereo not drawn)
Percent Effect (30.3 µM, […]): 53.56%

CC(C)c1n[nH]c(C2CN(Cc3ncc[nH]3)CCO2)n1 (stereo not drawn)
Percent Effect (30.3 µM, […]): -15.06%

Cc1nc(CN2CCOC(c3nc(C(C)C)n[nH]3)C2)oc1C (stereo not drawn)
Percent Effect (30 µM, 30.03 µM): -6.521%

Cc1cnn(CCNCc2ccc(S(C)(=O)=O)cc2)c1
Percent Effect (30.3 µM, […]): -1.29%

CC(C)CCc1n[nH]c(C(=O)O)c1Br
Percent Effect (30.3 µM, […]): 1.329%

O=C(O)C(F)(F)F.O=C(c1ccco1)N1CCO[C@@H]2CN(Cc3nccs3)CC[C@@H]2C1
Percent Effect (30.3 µM, […]): 43.58%

O=C(O)C(F)(F)F.O=C(c1ccco1)N1CCO[C@@H]2CN(CC3CC3)CC[C@@H]2C1
Percent Effect (30.3 µM, […]): 52.8%

O=C(O)C(F)(F)F.O=C(c1ccco1)N1CC[C@@H]2CN(C3CCOCC3)CCO[C@@H]2C1
Percent Effect (30.3 µM, […]): 39.91%

CCS(=O)(=O)N1CC[C@H]2[C@H]1CC(=O)N2Cc1csc(C)n1
Percent Effect (30.3 µM, […]): 11.91%

O=C(C1CCOCC1)N1C[C@H]2CCC[C@@]2(COCc2ccccn2)C1
Percent Effect (30.3 µM, […]): 39.51%

O=C(C1CCC1)N1C[C@@H]2CC[C@H](C1)N(S(=O)(=O)c1ccccc1)C2
Percent Effect (30.3 µM, […]): -6.923%

O=C1CCC(=O)c2oc3ccc(Br)cc3c2N1
Percent Effect (30.3 µM, […]): -16.45%

Cc1cc(Nc2cnccn2)cc(C2CCCN2)n1 (stereo not drawn)
Percent Effect (30.3 µM, […]): 50.63%

Cc1nc(Nc2cnccn2)cc(C2CCCN2)n1.Cl (stereo not drawn)
Percent Effect (30.3 µM, […]): -4.51%

Cc1cc(Nc2cnccn2)cc(C2CCCNC2)n1 (stereo not drawn)
Percent Effect (30.3 µM, […]): -25.49%

CSC1(CNC(=O)CCc2ccc(Cl)s2)CCOCC1
Percent Effect (30.3 µM, […]): -1.683%

COCCN1CCC(CNC(=O)c2ccnc(-n3ccnc3)c2)CC1
Percent Effect (30.3 µM, […]): -33.66%

CCOCC1CN(Cc2ccoc2)Cc2cn(CC3CC3)nc21 (stereo not drawn)
Percent Effect (30.3 µM, […]): 26.22%

CCS(=O)(=O)N1CCCC(c2nccn2Cc2ccccn2)C1 (stereo not drawn)
Percent Effect (30.3 µM, […]): 2.474%

CCS(=O)(=O)N1CCN(C(=O)NC(C)C)CC2(CC(=O)N(C)C2)C1 (stereo not drawn)
Percent Effect (30.3 µM, […]): 15.87%

CCn1nnc(NCc2ccc(-c3ccc(Br)cc3)o2)n1
Percent Effect (30.3 µM, […]): 4.739%

CCCn1nnc(NCc2ccc(-c3ccc(Br)cc3)o2)n1
Percent Effect (30.3 µM, […]): -28.31%

CCC(CO)NCc1ccc(-c2ccc(F)c(Cl)c2)o1.Cl (stereo not drawn)
Percent Effect (30.3 µM, […]): 76.93%

CCC(CO)NCc1ccc(-c2ccc(Br)cc2)o1.Cl (stereo not drawn)
Percent Effect (30.3 µM, […]): 86.07%

CCC(CO)NCc1ccc(-c2ccc(F)cc2)o1.Cl (stereo not drawn)
Percent Effect (30.3 µM, […]): 4.62%

CCC(CO)NCc1ccc(-c2ccccc2F)o1 (stereo not drawn)
Percent Effect (30.3 µM, […]): 4.793%

CCC(CO)NCc1ccc(-c2ccccc2)o1.Cl (stereo not drawn)
Percent Effect (30.3 µM, […]): 7.098%

CCC(CO)NCc1ccc(-c2ccc(Cl)cc2)o1.Cl (stereo not drawn)
Percent Effect (30.3 µM, […]): 78.06%

CC(NCc1ccc(-c2ccc(Cl)cc2)o1)c1nnc2n1CCC2 (stereo not drawn)
Percent Effect (30.3 µM, […]): -2.109%

COCCN1CCN(CC(=O)NC2(C#N)CCCC2)CC1
Percent Effect (30.3 µM, […]): 21.7%

Cn1cc(-c2cnc(N3CCOCC3)nc2)cc1C(=O)NCCC#N.O=C(O)C(F)(F)F
Percent Effect (30.3 µM, […]): 12.83%

CN(CC(=O)NC(C)(C)C)Cc1cccc2c1OCCO2
Percent Effect (30.3 µM, […]): 16.54%

CC1CCN(c2ccc(NC(=O)CCn3cccn3)cc2)CC1
Percent Effect (30.3 µM, […]): 16.17%

Cc1cc(C(=O)N2C[C@@H]3[C@@H](C2)OCC(=O)N3CC2CC2)no1
Percent Effect (30 µM, 30.03 µM): 18.33%

Cc1nn(C)cc1-c1cncn1CCN(C)C1CCCC1.Cl
Percent Effect (30.3 µM, […]): 52.65%

CCn1nc(C)c(-c2cncn2CCN(C)C2CCCC2)c1C.Cl
Percent Effect (30.3 µM, […]): 32.48%

CCCn1nc(C)c(-c2cncn2CCN(C)C2CCCC2)c1C.Cl
Percent Effect (30.3 µM, […]): 42.92%

CC(C)C1CN(c2nccc(N)n2)CCC(=O)N1Cc1ccc(F)cc1 (stereo not drawn)
Percent Effect (30.3 µM, […]): -20.97%

COc1cccc2c1OCC(CNC(=O)Cn1ccnc1C)C2 (stereo not drawn)
Percent Effect (30.3 µM, […]): 4.9%

OC(CNCCn1cccn1)COc1ccc(Br)cc1 (stereo not drawn)
Percent Effect (30.3 µM, […]): 25.57%

OC(CNCCn1cccn1)COc1ccc(F)cc1 (stereo not drawn)
Percent Effect (30.3 µM, […]): 20.47%

OC(CNCCn1cccn1)COc1ccc2ccccc2c1 (stereo not drawn)
Percent Effect (30.3 µM, […]): 56.8%

Cc1nnc2n1CCN(C(=O)C(OC1CCCC1)c1ccccc1)C2 (stereo not drawn)
Percent Effect (30.3 µM, […]): 5.78%

O=C(Nc1ccc(S(=O)(=O)Nc2c(F)cccc2F)cc1)N1CCCC1
Percent Effect (30.3 µM, […]): 12.59%

CC(=O)NCC(=O)N1CCOC2(CCCN(c3cccnc3)C2)C1.O=C(O)C(F)(F)F (stereo not drawn)
Percent Effect (30 µM, 30.03 µM): 4.273%

CC(=O)N1CCCCC1c1ncnn1-c1ccc2nc(C)sc2c1 (stereo not drawn)
Percent Effect (30.3 µM, […]): 29.12%

Cc1nc2ccc(-n3ncnc3[C@@H]3CCCN3S(C)(=O)=O)cc2s1
Percent Effect (30.3 µM, […]): 99.47%

CS(=O)(=O)N1CCC[C@H]1c1ncnn1-c1ccc2c(c1)OCO2
Percent Effect (30.3 µM, […]): -61.62%

COc1ccc(OCCc2nnc(NC(C)=O)s2)cc1
Percent Effect (30.3 µM, […]): -16.84%

O=C(NC1CCS(=O)(=O)C1)c1ccc(SCc2cscn2)cc1 (stereo not drawn)
Percent Effect (30.3 µM, […]): 10.79%

CCNC(=O)[C@@H]1CCCN1C1(C(=O)NC)CCCCC1.Cl
Percent Effect (30.3 µM, […]): -2.22%

O=C(c1ccc[nH]1)N1CCCC(c2cc(C(F)(F)F)[nH]n2)C1 (stereo not drawn)
Percent Effect (30 µM, 30.03 µM): 44.22%

O=C(c1cc[nH]n1)N1CCCC(c2cc(C(F)(F)F)[nH]n2)C1 (stereo not drawn)
Percent Effect (30 µM): -11.08%

O=C(c1cc(Cl)c[nH]1)N1CCCC(c2cc(C(F)(F)F)[nH]n2)C1 (stereo not drawn)
Percent Effect (30 µM): 52.35%

N#Cc1c(CN2CCCCC2Cn2cncn2)cn2ccccc12 (stereo not drawn)
Percent Effect (30.3 µM, […]): -0.3662%

O=c1[nH]ncc(NCCOc2cccc(Br)c2)c1Cl
Percent Effect (30.3 µM, […]): 33.92%

Cc1noc(C)c1CN(C)C(=O)CCn1c(=O)n(C)c2ccccc21
Percent Effect (30.3 µM, […]): 50.75%

CCOC(=O)c1ccccc1NC(=O)CN(C)Cc1ccccc1Cl.O=C(O)C(=O)O
Percent Effect (30.3 µM, […]): 23.74%

CCN(c1ccc(C(=O)NCCCN2CCOCC2)cc1)S(=O)(=O)CC
Percent Effect (30 µM, 30.03 µM): 0.6611%

CC(C)CSCCN1CCCN(S(C)(=O)=O)CC1
Percent Effect (30.3 µM, […]): 6.004%

O=C(O)C(F)(F)F.O=C(O)C(F)(F)F.c1ccc(O[C@H]2CO[C@@]3(CCN(Cc4ccc5c(c4)OCO5)C3)C2)nc1
Percent Effect (30.3 µM, […]): 57%

Cc1c(CNCc2nn(-c3ccccc3)c3c2CCC3)cc(C#N)n1C
Percent Effect (30.3 µM, […]): 49.86%

CC(Nc1ncnc2c1CCNCC2)c1nc2c(s1)CCCC2 (stereo not drawn)
Percent Effect (30.3 µM, […]): 11.97%

CCn1nccc1CN(C)C(=O)Cn1nc(C)c(C)c1C
Percent Effect (30.3 µM, […]): 6.99%
